Among the data in PubChem BioAssay (NCI) are growth values, retold here.

Several values for one entry are separate records, joined by “and”; a condition that tells them apart may be missing. Identical values can stand only once. Compounds without any hit were thinned out: in the full panel of roughly 83,000, 20% have a hit.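 Testing used 96-well plates and a 48-hour single-concentration exposure. Example: -40 means 40% of the starting cells died.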 Activity calls are given as the source filed them. How the source made its calls: active means growth percent below 10; inactive means the rest.

Test systems include SR leukemia; RPMI-8226 leukemia; OVCAR-8 ovarian; OVCAR-5 ovarian; OVCAR-4 ovarian; SK-OV-3 ovarian; IGROV1 ovarian; OVCAR-3 ovarian; HS 578T breast; NCI/ADR-RES ovarian; T-47D breast; BT-549 breast; MDA-MB-435 melanoma; SW-620 colon; MCF7 breast; HCC-2998 colon; KM12 colon; HCT-116 colon.
Common to all, as to assay: NCI-60 one-dose screen, 48 h (100 = growth as untreated, 0 = no growth, -100 = all killed)
Details in all cases: 10 µM unless noted

Turning to `O=C(O)/C=C/C=C/c1ccccc1`, the growth in the test with SR leukemia was 104% (inactive) and 109% (inactive); with RPMI-8226 leukemia it was 112% (inactive) and 99.7% (inactive); with OVCAR-8 ovarian, 102% (inactive) and 109% (inactive); in the test with OVCAR-5 ovarian, 103% (inactive) and 96.8% (inactive); in the test with OVCAR-4 ovarian it was 116% (inactive) and 108% (inactive); in the test on SK-OV-3 ovarian, 113% (inactive) and 104% (inactive). The growth in the test on IGROV1 ovarian is 105% (inactive) and 110% (inactive); in the test with OVCAR-3 ovarian it was 124% (inactive) and 98.8% (inactive); in the test on HS 578T breast, 109% (inactive) and 108% (inactive); with NCI/ADR-RES ovarian it was 111% (inactive) and 102% (inactive); in the test with T-47D breast, 100% (inactive) and 105% (inactive); in the test on BT-549 breast, 103% (inactive) and 107% (inactive). For the same compound, the growth is 105% (inactive) and 111% (inactive) with MDA-MB-435 melanoma; 104% (inactive) and 103% (inactive) in the test on SW-620 colon; 92.9% (inactive) and 94.4% (inactive) with MCF7 breast; 104% (inactive) in the test with HCC-2998 colon; 105% (inactive) and 103% (inactive) in the test on KM12 colon.
Regarding `Nc1c(Cl)cc2c(c1Br)C(=O)c1ccccc1C2=O`, the growth in the test with SR leukemia was 78.4% (inactive); in the test on RPMI-8226 leukemia, 98.3% (inactive); with OVCAR-8 ovarian it was 89.3% (inactive); in the test on OVCAR-5 ovarian, 98.5% (inactive); with OVCAR-4 ovarian, 106% (inactive); with SK-OV-3 ovarian it was 84% (inactive). Further, the growth with IGROV1 ovarian is 71.6% (inactive); with OVCAR-3 ovarian, 117% (inactive); in the test on HS 578T breast, 98% (inactive); in the test with NCI/ADR-RES ovarian it was 92.4% (inactive); with T-47D breast, 76% (inactive); in the test with BT-549 breast, 114% (inactive). Besides, the growth with MDA-MB-435 melanoma was 105% (inactive); in the test on SW-620 colon, 99.6% (inactive); in the test with MCF7 breast it was 99.8% (inactive); with HCT-116 colon it was 96.7% (inactive); in the test on HCC-2998 colon it was 101% (inactive); in the test on KM12 colon, 106% (inactive).
In the case of `COc1cc([C@@H]2c3cc4c(cc3[C@H](O)[C@H]3COC(=O)[C@@H]23)OCO4)cc(OC)c1OC`, the growth in the test with SR leukemia was 6.02% (active) and -8.59% (active); in the test on RPMI-8226 leukemia it was 25.8% (inactive) and -19.7% (active); in the test on OVCAR-8 ovarian it was 11.5% (inactive) and 18.9% (inactive); in the test with OVCAR-5 ovarian, 24.3% (inactive) and 30.4% (inactive); with OVCAR-4 ovarian it was 34.2% (inactive) and 35.6% (inactive); in the test with SK-OV-3 ovarian it was 33% (inactive) and 3.05% (active). Also, the growth in the test on IGROV1 ovarian is -2.37% (active) and -41.6% (active); with OVCAR-3 ovarian it was 29% (inactive) and -49.9% (active); in the test on HS 578T breast it was -47.7% (active); in the test on NCI/ADR-RES ovarian, 5.58% (active) and -30.9% (active); in the test with T-47D breast, 40.1% (inactive) and 71.1% (inactive); in the test with BT-549 breast, 22.3% (inactive). Besides, the growth is -23.1% (active) and -44.3% (active) with MDA-MB-435 melanoma; 16.7% (inactive) and 4.24% (active) with SW-620 colon; 18.4% (inactive) and 5.61% (active) with MCF7 breast; 10.5% (inactive) and -40.7% (active) in the test on HCT-116 colon; -10.3% (active) and -60.9% (active) with HCC-2998 colon; 28.4% (inactive) and -3.9% (active) with KM12 colon.
Consider `CCN(CC)Cc1cc2[nH]c3c4ccc(Cl)cc4ncc3c2cc1OC`, for which the growth is -49.9% (active) and -13.8% (active) in the test on SR leukemia; -39.2% (active) in the test on RPMI-8226 leukemia; 83.2% (inactive) and 80.6% (inactive) with OVCAR-8 ovarian; 98% (inactive) and 98.6% (inactive) in the test with OVCAR-5 ovarian; 33.3% (inactive) and -1.1% (active) with OVCAR-4 ovarian; 83.8% (inactive) and 105% (inactive) in the test with SK-OV-3 ovarian. Moreover, the growth in the test with IGROV1 ovarian is 293% (inactive) and 63.1% (inactive); in the test on OVCAR-3 ovarian it was 87.5% (inactive); in the test with HS 578T breast, -7.12% (active) and 99.3% (inactive); in the test with NCI/ADR-RES ovarian, 78.1% (inactive) and 102% (inactive); in the test on T-47D breast, 99.2% (inactive) and 94.2% (inactive); with BT-549 breast, 75.1% (inactive) and 82.2% (inactive). In addition, the growth in the test on MDA-MB-435 melanoma is 1.09% (active) and 44% (inactive); with SW-620 colon, 4.64% (active) and 25.5% (inactive); with MCF7 breast, 16.5% (inactive) and 64.2% (inactive); with HCT-116 colon it was -3.8% (active) and 7.95% (active); in the test on HCC-2998 colon it was 83.6% (inactive) and 101% (inactive); with KM12 colon, 2.32% (active) and 42.7% (inactive).
Consider `O=C(O)c1cccc(Br)c1`, for which the growth in the test with SR leukemia is 90.2% (inactive) and 100% (inactive); in the test on RPMI-8226 leukemia, 103% (inactive) and 104% (inactive); in the test on OVCAR-8 ovarian, 108% (inactive) and 100% (inactive); in the test with OVCAR-5 ovarian it was 100% (inactive) and 98.7% (inactive); with OVCAR-4 ovarian it was 99.5% (inactive) and 105% (inactive); in the test with SK-OV-3 ovarian, 104% (inactive) and 106% (inactive). In addition, the growth was 105% (inactive) and 104% (inactive) in the test on IGROV1 ovarian; 100% (inactive) and 105% (inactive) in the test with OVCAR-3 ovarian; 124% (inactive) and 101% (inactive) in the test with HS 578T breast; 98.1% (inactive) and 106% (inactive) in the test on NCI/ADR-RES ovarian; 92.3% (inactive) and 83.4% (inactive) with T-47D breast; 104% (inactive) in the test with BT-549 breast. The growth with MDA-MB-435 melanoma was 114% (inactive) and 107% (inactive); in the test with SW-620 colon, 112% (inactive) and 104% (inactive); in the test on MCF7 breast, 98.7% (inactive) and 98.2% (inactive); with HCT-116 colon it was 99.7% (inactive) and 97.6% (inactive); in the test on HCC-2998 colon it was 122% (inactive) and 103% (inactive); in the test with KM12 colon it was 101% (inactive) and 106% (inactive).
